The text below walks through data of the supplement of paper PMC13380429.

In assay [1] the test system is Vero E6 infected with SARS-CoV-2. Briefly: morphology score (similarity to uninfected cells); higher = more like uninfected cells. Particulars: 24 h.
The test system is the same in assay [2]. Briefly: SARS-CoV-2 infection rate relative to infected DMSO; higher = more infection, active = 60 or less. Particulars: 24 h.

In turn, `COc1cc(-c2ncn(/C=C\C(=O)OC(C)C)n2)cc(C(F)(F)F)c1` (10 µM) displayed a morphology score in assay [1] of -0.358. Besides, the SARS-CoV-2 infection rate in assay [2] was 114% (inactive).

In turn, `CC(C)(C)NC(=O)[C@@H]1C[C@@H]2CCCC[C@@H]2CN1C[C@@H](O)[C@H](Cc1ccccc1)NC(=O)[C@H](CC(N)=O)NC(=O)c1ccc2ccccc2n1` [saquinavir] (10 µM) showed a morphology score in assay [1] of 0.0775. The SARS-CoV-2 infection rate in assay [2] is 106% (inactive).

Turning to `O=C(Nc1ccc(C(F)(F)F)cn1)N1CCN(c2ncccc2C(F)(F)F)CC1` (10 µM), the morphology score in assay [1] was determined as 0.0927. Besides, in assay [2], the SARS-CoV-2 infection rate was 93.5% (inactive).

`C=Cc1cc(O)cc2nc(-c3ccc(O)c(F)c3)oc12` [prinaberel] (10 µM) returned a morphology score in assay [1] of 0.143. For the same compound, the SARS-CoV-2 infection rate in assay [2] is 96.5% (inactive).

In assay [1], `COCC1=C(C(=O)O)N2C(=O)[C@@H](NC(=O)/C(=N\OC)c3csc(N)n3)[C@H]2SC1` [cefpodoxime] (10 µM) gave a morphology score of 0.105. For the same compound, the SARS-CoV-2 infection rate in assay [2] is 104% (inactive).

Take `COc1c(O)cc2c(c1O)[C@@H]1O[C@H](CO)[C@@H](O)[C@H](O)[C@H]1OC2=O` [bergenin] (10 µM): the morphology score in assay [1] stood at 0.087. The SARS-CoV-2 infection rate in assay [2] is 96% (inactive).

As to `O=S(=O)(O)CCS` [mesna] (10 µM), the morphology score in assay [1] was 0.157. In addition, the SARS-CoV-2 infection rate in assay [2] is 109% (inactive).

Consider `COC(=O)[C@H]1[C@H]2C[C@@H]3c4[nH]c5cc(OC)ccc5c4CCN3C[C@H]2C[C@@H](OC(=O)c2cc(OC)c(OC)c(OC)c2)[C@@H]1OC` [reserpine] (10 µM), for which, in assay [1], the morphology score amounted to 0.127. Besides, the SARS-CoV-2 infection rate in assay [2] was 110% (inactive).

In turn, `CO[C@H]1O[C@@H]2O[C@@]3(C)CC[C@H]4[C@H](C)CC[C@@H]([C@H]1C)[C@@]24OO3` [artemether] (10 µM) displayed a morphology score in assay [1] of 0.0275. Moreover, the SARS-CoV-2 infection rate in assay [2] is 105% (inactive).

`CC[C@H]1OC(=O)[C@H](C)[C@@H](O[C@H]2C[C@@](C)(OC)[C@@H](O)[C@H](C)O2)[C@H](C)[C@@H](O[C@@H]2O[C@H](C)C[C@H](N(C)C)[C@H]2O)[C@](C)(OC)C[C@@H](C)C(=O)[C@H](C)[C@@H](O)[C@]1(C)O` [clarithromycin] (10 µM): the morphology score in assay [1] was -0.0778. The SARS-CoV-2 infection rate in assay [2] is 109% (inactive).

`Cc1sc2c(c1C)C(c1ccc(Cl)cc1)=N[C@@H](CC(=O)Nc1ccc(O)cc1)c1nnc(C)n1-2` (10 µM) returned a morphology score in assay [1] of -0.169. For the same compound, the SARS-CoV-2 infection rate in assay [2] is 114% (inactive).

`C=C1/C(=C\C=C2/CCC[C@]3(C)[C@@H]([C@H](C)CCCC(C)(C)O)CC[C@@H]23)C[C@@H](O)C[C@@H]1O` [calcitriol] (10 µM) had a morphology score in assay [1] of 0.098. Besides, in assay [2], the SARS-CoV-2 infection rate was 108% (inactive).

Turning to `CC12CCC(C(=O)N(CCCCN3CCN(c4ccccn4)CC3)C1=O)C2(C)C` (stereo not given) [piricapiron] (10 µM), the morphology score in assay [1] is 0.11. Besides, the SARS-CoV-2 infection rate in assay [2] is 103% (inactive).

Consider `O=C(O)C1=CCCN(CCON=C(c2ccccc2)c2ccccc2)C1` (10 µM), for which the morphology score in assay [1] was determined as 0.0245. Also, the SARS-CoV-2 infection rate in assay [2] was 95% (inactive).

`c1ccc2sc(N3CCN(Cc4ccc5c(c4)OCO5)CC3)nc2c1` [2-[1-(4-piperonyl)piperazinyl]benzothiazole] (10 µM): the morphology score in assay [1] worked out at 0.00324. Also, in assay [2], the SARS-CoV-2 infection rate is 102% (inactive).

`CC[C@H](/C=C/[C@@H](C)[C@H]1CC[C@H]2[C@@H]3CC=C4C[C@@H](O)CC[C@]4(C)[C@H]3CC[C@]12C)C(C)C` [Stigmasterol (Stigmasterin)] (10 µM) had a morphology score in assay [1] of 0.0238. Moreover, in assay [2], the SARS-CoV-2 infection rate is 116% (inactive).

Regarding `CC[C@H](NC(=O)c1c(O)c(-c2ccccc2)nc2ccccc12)c1ccccc1` [talnetant] (10 µM), in assay [1], the morphology score is -0.0287. In addition, the SARS-CoV-2 infection rate in assay [2] was 117% (inactive).

For `Cc1nc(C)c(-c2ccc(C3CCC(CC(=O)O)CC3)cc2)nc1C(N)=O` (stereo not given) (10 µM), the morphology score in assay [1] amounted to 0.134. In assay [2], the SARS-CoV-2 infection rate was 89.5% (inactive).

`NC(=O)[C@@H](CC1CC1)[C@@H](CCC(F)(F)F)C(=O)N[C@H]1N=C(c2ccccc2)c2cccc(F)c2NC1=O` (10 µM) returned a morphology score in assay [1] of 0.179. In addition, the SARS-CoV-2 infection rate in assay [2] was 102% (inactive).

`Cc1cc(C)c(N)c(C#Cc2cccc(F)c2)n1` (10 µM) yielded a morphology score in assay [1] of 0.221. Moreover, the SARS-CoV-2 infection rate in assay [2] was 97.5% (inactive).

With `CCCNC(=O)N1N=C(c2ccc(N)cc2)c2cc3c(cc2C1C)OCO3` (stereo not given) (10 µM), the morphology score in assay [1] is 0.256. For the same compound, the SARS-CoV-2 infection rate in assay [2] was 96.5% (inactive).

Turning to `O=C(O)c1cccc(-c2noc(-c3ccccc3F)n2)c1` [ataluren] (10 µM), in assay [1], the morphology score was -0.00572. In addition, in assay [2], the SARS-CoV-2 infection rate was 112% (inactive).

Regarding `NC[C@H]1CC[C@H](C(=O)O)CC1` [tranexamic-acid] (10 µM), the morphology score in assay [1] came to 0.0762. Moreover, the SARS-CoV-2 infection rate in assay [2] is 108% (inactive).

`CCOC(=O)[C@@H](N)CCC(=O)N[C@@H](CSCc1ccccc1)C(=O)N[C@@H](C(=O)OCC)c1ccccc1` [ezatiostat] (10 µM) showed a morphology score in assay [1] of 0.202. Also, the SARS-CoV-2 infection rate in assay [2] was 78.5% (inactive).

`C[C@H](Nc1ncnc2[nH]cnc12)c1nc2ccc(F)cc2c(=O)n1-c1ccccc1` [acalisib] (0.833333 µM) registered a morphology score in assay [1] of -0.115. In assay [2], the SARS-CoV-2 infection rate was 110% (inactive).
